Screens: PubChem, several laboratories
Compounds with a hit are over-represented: about 1.5% of the library has one in this group of screens.
GLD-1 TGE inh: GLD-1-TGE RNA interaction inhibition (C. elegans) | AID 2280 | actives 0.44% (n = 320,000) | Q17339 | inhibition, % at 5.96 µM | purified GLD-1 + fluorescein TGE RNA, fluorescence polarization;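 active = percent inhibition above a per-plate cutoff, the plate mean of test compounds plus 3 SD, cut at about 30% in these data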;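 also: 0% = DMSO wells with GLD-1 and probe and 100% = wells lacking GLD-1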
E coli Lon inh: E. coli protease La inhibition | purified E. coli Lon protease, fluorescence polarization | P0A9M0 | actives 0.42% (n = 360,000) | inhibition, % at 7.94 µM; in the data active = inhibition above about 13%, passing the limit was not always enough;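 also: 0% = enzyme with probe and DMSO and 100% = no enzyme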
Target sequence (P0A9M0 whole entry, looked up): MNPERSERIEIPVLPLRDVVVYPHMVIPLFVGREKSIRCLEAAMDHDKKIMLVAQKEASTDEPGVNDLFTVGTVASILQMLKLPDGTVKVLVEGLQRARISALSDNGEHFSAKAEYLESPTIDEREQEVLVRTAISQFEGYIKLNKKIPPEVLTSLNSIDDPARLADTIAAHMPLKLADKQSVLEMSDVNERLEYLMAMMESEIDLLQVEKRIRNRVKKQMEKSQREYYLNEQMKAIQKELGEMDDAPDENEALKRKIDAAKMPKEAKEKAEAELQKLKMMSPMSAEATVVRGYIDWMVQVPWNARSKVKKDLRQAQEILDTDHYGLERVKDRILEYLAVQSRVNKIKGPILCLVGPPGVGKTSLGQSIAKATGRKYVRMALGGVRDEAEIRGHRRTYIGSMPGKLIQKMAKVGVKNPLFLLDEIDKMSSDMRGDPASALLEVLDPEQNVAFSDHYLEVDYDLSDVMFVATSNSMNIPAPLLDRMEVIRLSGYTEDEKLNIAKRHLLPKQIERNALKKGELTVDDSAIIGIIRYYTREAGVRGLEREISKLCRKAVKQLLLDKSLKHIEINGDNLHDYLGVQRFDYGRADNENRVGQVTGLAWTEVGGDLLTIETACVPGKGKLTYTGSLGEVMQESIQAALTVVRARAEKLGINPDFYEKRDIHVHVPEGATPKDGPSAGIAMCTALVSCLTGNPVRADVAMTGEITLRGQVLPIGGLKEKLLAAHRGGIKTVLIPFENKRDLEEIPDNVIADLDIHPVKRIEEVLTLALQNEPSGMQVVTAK
MCL1 BIM primary: inhibitors of human MCL1 binding to BIM-BH3 peptide; GST-MCL1 / FITC-Bim-BH3 fluorescence polarization; inhibition, % at 10.9 µM; actives 0.68% (n = 320,000);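 active = inhibition above the mean inhibition of all tested compounds plus 3 SD, set per campaign, cut at about 40% in these data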;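 also: 0% = DMSO wells and 100% = unlabeled Bim-BH3 peptide control; higher means more loss of mP so more displacement of Bim peptide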
EBV gp42 block: inhibitors of Epstein-Barr virus glycoprotein 42; Q1HVG2; Fluorescence polarization binding assay, mP read-out; inhibition, % (tested at 21.74 µM); actives 0.42% (n = 220,000); in the data active = inhibition above about 50%
MEX-5 binding: C. elegans MEX-5 TCR-2 RNA binding activity; MEX-5/FITC-TCR2 RNA binding, fluorescence polarization; active compounds read low; activity score (negative = inhibition of binding), % at 10 µM; actives 0.38% (n = 300,000); AID 1832;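 active = inhibition past about -25% in most replicates, and total fluorescence under double the plate's negative control median, limit read from the data; inconclusive = replicates evenly split on the limit, or fluorescence at least double controls; inactive = too little inhibition in most replicates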;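 also: 0% = DMSO and -100% = 5 µM competing unlabeled TCR2 RNA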
BCLXL inh: blocks human Bcl-xL binding to Bim BH3 peptide; inhibition, % at 10.9 µM; GST-Bcl-xL / FITC-Bim BH3 peptide fluorescence polarization; actives 0.7% (n = 320,000); Q07817;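 active = inhibition above the mean of all tested compounds plus 3 SD, cutoff set per campaign, cut at about 30% in these data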;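 also: 0% = DMSO wells and 100% = unlabeled Bim-BH3 peptide competitor; inhibitors lower millipolarization by displacing the labeled peptide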
The depositor's hits bear a star; i = inactive; ? = inconclusive; nt = no result given; + = active, no number.

SMILES	GLD-1 TGE inh	E coli Lon inh	MCL1 BIM primary	EBV gp42 block	MEX-5 binding	BCLXL inh
FC(F)(F)c1cc(C(F)(F)F)c2ccc(N3CCOCC3)nc2n1	-4	-1	4	nt	-3	5
CN(C(=O)COC(=O)c1c[nH]c2ccccc12)c1ccccc1	nt	2	nt	nt	nt	nt
O=C1C=CC(=Nc2ccc3c(c2)Cc2cc(F)ccc2-3)O1	nt	-9	nt	nt	nt	nt
COc1ccc(-c2ccc(/C=N/N3C(=O)C4C5C=CC(C6CC56)C4C3=O)o2)c([N+](=O)[O-])c1 (configuration not stated)	20	4	39	5	2	31*
COC(=O)C1=C(O)/C(=C\c2cc(C)n(-c3ccccc3C)c2C)N=C1C	27	-7	44*	17	1	42*
N#CCC(=O)N/N=C/c1c(-c2ccccc2)n(-c2ccccc2)c2ccccc12	1	-9	1	nt	-2	2
NC(=S)n1[nH]c(-c2ccc([N+](=O)[O-])cc2)c(N=Nc2cccc([N+](=O)[O-])c2)c1=O	nt	6	nt	100*	-1	nt
N=C1/C(=C/c2ccc(-c3cccc(C(=O)O)c3)o2)C(=O)N=C2SC=C(c3ccccc3)N12	-3	-42	28	67*	0	12
CC(C)n1cnnc1SCC(=O)Nc1cccnc1Cl	7	8	nt	nt	nt	nt
O=C(O)/C(=C\c1ccc(Cl)c([N+](=O)[O-])c1)c1ccc(S(=O)(=O)N2CCCCC2)s1	2	6	15	-2	-3	15
CCCC1=[N+](CC)CCn2c(C)ccc21	-2	1	-15	-36	0	-9
CCN1/C(=C/C(C)=C/c2sc3ccccc3[n+]2CC)Sc2ccccc21	+	4	17	-41	5	33*
CCOc1cc(N2CCOCC2)c(OCC)cc1NC(C)C(=O)N1CCN(CC)CC1 (configuration not stated)	nt	-5	nt	-22	-28*	nt
COc1ccc(-n2cc(CNCC3CCOCC3)c(-c3cccc(F)c3)n2)cc1	1	-15	8	-7	1	4
CN(Cc1ccon1)C(=O)CC1C(=O)NCCN1Cc1ccc(Cl)c(F)c1 (configuration not stated)	25	8	35	nt	-4	36*
CCCCCn1c(N)c(-c2nc3ccccc3o2)c2c([N+](=O)[O-])nn(CC)c(=O)c21	4	10	-4	55*	3	1
Cc1cccc(-n2ccnc2SCC(=O)Nc2nccs2)c1	-2	2	-4	5	2	-1
CC(=O)c1c(-c2ccccc2)c2cc(Cl)ccc2n(C)c1=O	0	-10	0	nt	-1	0
Cc1cccc(NC(=O)CSc2nnc(-c3ccco3)c(-c3ccco3)n2)c1	nt	8	nt	0	nt	nt
COc1ccc(-c2[nH]ncc2/C=N\NC(=O)c2ccc(Br)o2)cc1OC	-3	2	-10	nt	1	0
COc1cc(NCCCCCCN)c2ncccc2c1OC	nt	7	nt	nt	nt	nt
O=C(CN1CCN(Cc2ccccc2)CC1)NNC(=O)c1ccccc1	-1	-3	6	nt	nt	3
COc1cccc(OC)c1C(=O)Nc1ccnn1C	1	-9	-6	nt	3	-2
O=C(O)c1cc(-c2ccco2)nc2cc3ccccc3cc12	-1	-16	39	-8	-24	35*
Cc1c(N=Nc2c(-c3ccc([N+](=O)[O-])cc3)[nH]n(C(N)=S)c2=O)cccc1[N+](=O)[O-]	nt	-4	nt	109*	nt	nt
SMILES	GLD-1 TGE inh	E coli Lon inh	MCL1 BIM primary	EBV gp42 block	MEX-5 binding	BCLXL inh
COc1ccc(CCCNC(=O)C2Cc3c(-c4ccccc4)ccnc3O2)cc1 (configuration not stated)	nt	-1	nt	nt	nt	nt
O=C(NCC(=O)N1CCN(S(=O)(=O)c2ccccc2F)CC1)c1ccc2c(c1)OCO2	-1	5	0	nt	1	0
CN1C=C/C(=C\c2cc[n+](C)c3ccccc23)c2ccccc21	nt	7	nt	-11	-67*	nt
O=C(Nc1ccc(COc2ccccc2)cc1)Nc1cccc(C(=O)O)c1	-1	10	6	nt	-2	2
Cc1ccsc1/C=C/C1=Cc2c(sc(NC(=O)CSc3n[nH]c(N)n3)c2C#N)C(C)(C)C1	73*	-15	11	30	1	25
COc1ccc(/C=C2\CCCc3c2nc2ccccc2c3C(=O)OCC(=O)c2c(N)n(C)c(=O)n(C)c2=O)cc1	101*	nt	39	2	0	41*
Cc1ccc(NCN2C(=O)C3C4C=CC(C4)C3C2=O)cc1 (configuration not stated)	4	2	0	-1	3	2
CC[C@H](C)/C=C/C1=CC2=C(Cl)C(=O)[C@@]3(C)OC(=O)C(C(=O)[C@H](C)[C@@H](C)O)=C3C2=CO1	19	3	38	nt	-19	32*
COC(=O)C1=C(O)/C(=C\c2cc(C)n(-c3ccccc3F)c2C)N=C1C	28	1	29	13	-7	29
COc1cc2c3nnc(-c4ccccc4)c-3cn(Cc3ccc(F)cc3)c2cc1OC	-1	-15	3	3	-34*	-2
O=C(O)c1ccccc1Nc1cc(Cl)c2nonc2c1[N+](=O)[O-]	4	1	15	nt	-3	16
Cc1ccc(C(=O)CNc2cc(C)ccc2C)cc1	-1	-3	-1	nt	-3	3
Cc1ccc(S(=O)(=O)N(C)CC(=O)N(C)Cc2cccs2)cc1	nt	2	nt	nt	nt	nt
CN(CC(=O)Nc1ccc(F)c(F)c1F)C(=O)c1ccc(-n2cncn2)c([N+](=O)[O-])c1	6	5	7	nt	3	7
COCc1cc(=O)n2[nH]c(-c3ccco3)cc2n1	11	6	3	-6	-2	0
COCCN1CCn2c(nc3cc(NC(=O)NC4CCCCC4)ccc32)C1	5	-14	35	35	nt	33*
CN1/C(=C\C=C2/SC(=S)NC2=O)C(C)(C)c2ccccc21	-101	i	-13	-155	22	37*
CCCCCN1C=CC=C/C1=C\C=C(C#N)C#N	-44	-48	-29	-21	-37*	-22
COc1ccc(NC(=O)NC(=O)c2cc(OCC(F)(F)F)ccc2OCC(F)(F)F)cc1	0	-22	4	74*	1	0
